High-throughput results (PubChem BioAssay)
Shiga toxin inh = A qHTS for Small Molecule Inhibitors of Shiga Toxin. Vero cells, Shiga toxin protein synthesis inhibition reporter. inhibition, % at 38.7 µM. 9.2% of 290,000 active. AID 2315, 2010; in the data active = inhibition mostly above about 28%, no sharp cut-off; inactive = mostly below about 43%; also: 0% is about no effect
Pf growth 96h = Primary qHTS for delayed death inhibitors of the malarial parasite plastid, 96 hour incubation. P. falciparum luciferase reporter growth, 96 h. 6.9% of 320,000 active. Potency, µM (series often up to 28.7 µM), without a hit: at the highest dose activity change, negative = inhibition, most hits filed as inhibitors; also: potency is read from the fitted curve at half-maximal effect; % is scaled to controls: 0 for no effect and ±100 for the full control effect
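Readout is luminescence from an integrated firefly luciferase in P. falciparum. Red cells, 2% hematocrit and 0.05% parasitemia final, were cultured with compound through two parasite generations (96 hours) at 37 C, 5% CO2.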
Pf growth 48h = Primary qHTS for delayed death inhibitors of the malarial parasite plastid, 48 hour incubation | P. falciparum luciferase growth in erythrocytes, 48 h | Potency, µM (series often up to 28.7 µM), inactives show top-dose activity change, negative = inhibition, usual class: inhibitors | 5.9% of 310,000 active | AID 504832, 2011; also: potency is read from the fitted curve at half-maximal effect; % is scaled to controls: 0 for no effect and ±100 for the full control effect
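In quantitative HTS format, infected erythrocytes bearing luciferase-reporter parasites were treated for a single generation at 37 C. Luminescence after adding detection reagent served as the growth measure.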
NS1 function inh = qHTS Assay for Inhibitors of Influenza NS1 Protein Function; 0.4% of 270,000 active; Potency, µM (series often up to 46.1 µM), for inactives: at the highest dose activity, positive = more growth; calls by dose curve; also: potency is read from the fitted curve at half-maximal effect; actives are rising curves; nearly all actives have a fitted effect of over 50% in size
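Compounds were scored for reversing the slow growth caused by influenza A NS1 in S. cerevisiae, measured by optical density at 600 nm. Assay medium contained 2% galactose at pH 6.0; NS1-free yeast of the same strain were the positive control.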
CHX counter = Cycloheximide Counterscreen for Small Molecule Inhibitors of Shiga Toxin | 12% of 300,000 active | cell reporter, cycloheximide protein synthesis inhibition counterscreen | AID 2314, 2010 | max response, %; in the data active = max response mostly above about 13%, no sharp cut-off; inactive = mostly below about 14%; also: read at 38.3 µM for the half of the compounds with a filed dose; 0% is about no effect
Sm TGR inh = qHTS Assay for the Inhibitors of Schistosoma Mansoni Peroxiredoxins; purified TGR, DTNB reduction, TNB absorbance 405 nm; 3% of 360,000 active; Potency, µM (titrated, usually from 114 µM), without a hit: at the highest dose activity change, negative = inhibition, most hits filed as inhibitors; Schistosoma mansoni thioredoxin glutathione reductase (TGR), Q962Y6; also: potency is read from the fitted curve at half-maximal effect; % is scaled to controls: 0 for no effect and ±100 for the full control effect; nearly all actives have a fitted effect of over 60% in size
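TGR 20 nM + NADPH 100 uM (dispensed conc.), cpd preinc 15 min RT; start with NADPH (500 uM addition) then DTNB (15 mM addition). Kinetic TNB absorbance, 405 nm filter. Four-parameter Hill fit across titration.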
Numbers without * were called inactive; [ ] = dose if it differs, or a comment. Hits are enriched below; roughly 21% of the tested compounds scored in any of these assays. Unless noted, calls follow the shape of the dose curve; as a rule, active = well fitted curve in the direction sought with a large enough effect; inconclusive = small, poorly fitted or top-dose-only effect, or another doubt; inactive = no such curve, though single readings can be large; an effect the other way counts as inactive or inconclusive.

`COC(=O)c1cccc(NC(=O)NC(=O)c2ccccc2Cl)c1` gave Shiga toxin inh 35, Pf growth 96h inactive, Pf growth 48h 344%, NS1 function inh 0%, CHX counter 10 and Sm TGR inh 1%.
CCOc1ccc(NC(=O)NCc2ccc3c(c2)CCN3C(C)=O)cc1 was read as Sm TGR inh -10%.
For COC(=O)[C@@]1(Cc2ccc(F)cc2)[C@H]2c3cc(C(=O)N(C)C)[nH]c3C[C@H]2CN1C(=O)c1ccccc1 the results were Shiga toxin inh -8, Pf growth 96h 13µM*, Pf growth 48h 13µM*, NS1 function inh 1%, CHX counter -1 and Sm TGR inh -16%.
Screening Cc1ccc(S(=O)(=O)CNC(=O)c2ccccc2)cc1 returned Shiga toxin inh -18, Pf growth 96h 5%, Pf growth 48h 6%, NS1 function inh -2%, CHX counter 5 and Sm TGR inh 20µM*.
For CCOC(=O)COn1c(=O)c(-c2ccccc2)[n+]([O-])c2ccccc21 the results were Shiga toxin inh 17, Pf growth 96h 6%, NS1 function inh -1%, CHX counter 3 and Sm TGR inh -18%.
Screening S=C1NC(C23CC4CC(CC(C4)C2)C3)=CC(c2ccc3c(c2)OCO3)N1 (stereo not drawn) returned Shiga toxin inh 7, Pf growth 96h inconclusive, Pf growth 48h 4.1µM*, CHX counter 7 and Sm TGR inh -17%.
`CCc1ccccc1NC(=O)Cn1c(=O)ccc2cc(S(=O)(=O)N3CCC(C)CC3)ccc21` gave Sm TGR inh 2%.
`Cc1ccc(C(=O)COC(=O)COc2ccccc2C)cc1` gave Shiga toxin inh -19, Pf growth 96h 53%, Pf growth 48h 13%, NS1 function inh 3%, CHX counter 3 and Sm TGR inh 6%.
O=C(CSc1nnc(Cn2c(=O)sc3ccccc32)n1-c1ccccc1)N1CCCC1 was read as Shiga toxin inh -3, Pf growth 96h inconclusive, Pf growth 48h -1%, NS1 function inh -1%, CHX counter -3 and Sm TGR inh -15%.
For Cc1nc(C)n(C(C)CNC(=O)c2ccco2)n1 (stereo not drawn) the results were Shiga toxin inh -3, Pf growth 96h 0%, Pf growth 48h 1%, NS1 function inh 4%, CHX counter -1 and Sm TGR inh 3%.
For Cc1ccc(/C(N)=N/OC(=O)Cc2cccc3ccccc23)cc1 the results were Shiga toxin inh 2, Pf growth 96h -21%, Pf growth 48h -7%, CHX counter -4 and Sm TGR inh 11%.
`O=C(Cc1cccs1)N/N=C/C(Cl)=C/c1ccccc1` gave Shiga toxin inh 118*, Pf growth 96h inconclusive, Pf growth 48h 77%, CHX counter 31* and Sm TGR inh -9%.
Screening Cc1csc(=S)n1-c1ccccc1 returned Shiga toxin inh -18, Pf growth 96h inconclusive, Pf growth 48h -14%, NS1 function inh 14%, CHX counter -2 and Sm TGR inh -29%.
`CCCCC(CC)c1nnc(NC(=O)c2cccs2)s1` (stereo not drawn) gave Shiga toxin inh 15, Pf growth 96h -24%, Pf growth 48h 7%, NS1 function inh -61%, CHX counter 1 and Sm TGR inh 9%.
Nc1nc2c(s1)CCc1ccccc1-2 was read as Shiga toxin inh 38*, Pf growth 96h 56%, NS1 function inh -66%, CHX counter 21* and Sm TGR inh 0%.
`CSc1nc(N(C)NC(=O)c2ccc(F)cc2)c2ccccc2n1` gave Shiga toxin inh -13, Pf growth 96h 2.3µM*, Pf growth 48h 2.1µM*, NS1 function inh 10%, CHX counter -2 and Sm TGR inh 12%.
`COc1cc(/C=N/Nc2ccc(Cl)cc2)ccc1OC(=O)c1cccs1` gave Shiga toxin inh 14, Pf growth 96h -18%, Pf growth 48h 2%, NS1 function inh -19%, CHX counter 16* and Sm TGR inh -32%.
